Where a name gives a salt, the structure may show the parent alone.
system: Danio rerio larvae (5 dpf); test: difference in excitability vs DMSO (percentage points); higher = more excitable than DMSO; settings: 10 µM; exposure time 6 h
Summary of the method: (§1)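 Wild-type zebrafish larvae at 5 dpf were kept in 96-well plates and exposed for 6 h to 100 µL egg water holding library compound at a final concentration of 10 µM. From 3 h into exposure, the plates were held at 28.5 ℃ and photographed every 6 s through a 3-h programme of moving lines and 100 ms, 400Hz tones. Each behaviour was scored by Z-LaP Tracker, a DeepLabCut model, and averaged over 48 larvae per compound. Every value gives the compound mean minus the vehicle control mean, in percentage points.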

SMILES	difference in excitability
CN(C)C(=O)Oc1ccc[n+](C)c1 [Pyridostigmine (bromide)]	-1.66
O=[N+]([O-])O[C@H]1CO[C@H]2[C@@H]1OC[C@H]2O[N+](=O)[O-] [Isosorbide Dinitrate]	5.95
CN1[C@@H]2CC[C@H]1C[C@@H](OC(=O)C(CO)c1ccccc1)C2 (some centres not stated) [Atropine]	-7.7
N[C@@H]1C[C@H]1c1ccccc1 [Tranylcypromine (hydrochloride)]	-4.31
C[C@H](N)[C@H](O)c1ccc(O)c(O)c1 [Levonordefrin]	2.43
O=c1[nH]c2ccccc2n1C1CCN(CCCC(c2ccc(F)cc2)c2ccc(F)cc2)CC1 [Pimozide]	-5.57
C=CCN1CC[C@]23c4c5ccc(O)c4O[C@H]2[C@@H](OCCOCCOCCOCCOCCOCCOCCOC)CC[C@@]3(O)[C@H]1C5 [Naloxegol (oxalate)]	3.05
C[C@]12CC[C@H](O)CC1=CC[C@@H]1[C@@H]2CC[C@]2(C)C(=O)CC[C@@H]12 [Dehydroepiandrosterone]	19
Cc1cccc([C@H](C)c2c[nH]cn2)c1C [Dexmedetomidine (hydrochloride)]	3.34
O=P1(N(CCCl)CCCl)NCCCO1 (configuration not stated) [Cyclophosphamide (hydrate)]	-1.55
COc1cc([C@@H]2c3cc4c(cc3[C@H](O)[C@H]3COC(=O)[C@H]23)OCO4)cc(OC)c1OC [Podophyllotoxin]	12.7
CC1=C[C@]23C(=O)[C@@H](C=C(CO)[C@@H](O)[C@]2(O)[C@H]1O)[C@H]1[C@@H](C[C@H]3C)C1(C)C [Ingenol]	8.75
O=P1(NCCCl)OCCCN1CCCl (configuration not stated) [Ifosfamide]	10
Cn1c(CCCC(=O)O)nc2cc(N(CCCl)CCCl)ccc21 [Bendamustine (hydrochloride)]	1.71
CC(C)C[C@H]1C(=O)N2CCC[C@H]2[C@]2(O)O[C@](NC(=O)[C@@H]3C[C@@H]4c5cccc6[nH]cc(c56)C[C@H]4N(C)C3)(C(C)C)C(=O)N12.CC(C)[C@@]1(NC(=O)[C@@H]2C[C@@H]3c4cccc5[nH]cc(c45)C[C@H]3N(C)C2)O[C@@]2(O)[C@@H]3CCCN3C(=O)[C@H](Cc3ccccc3)N2C1=O.CC(C)[C@H]1C(=O)N2CCC[C@H]2[C@]2(O)O[C@](NC(=O)[C@@H]3C[C@@H]4c5cccc6[nH]cc(c56)C[C@H]4N(C)C3)(C(C)C)C(=O)N12.CCC(C)[C@H]1C(=O)N2CCC[C@H]2[C@]2(O)O[C@](NC(=O)[C@@H]3C[C@@H]4c5cccc6[nH]cc(c56)C[C@H]4N(C)C3)(C(C)C)C(=O)N12 [Ergoloid (mesylates)]	8.62
CCN(C(C)=O)c1cccc(-c2ccnc3c(C#N)cnn23)c1 [Zaleplon]	-3.98
O=C(O[C@H]1C[N+]2(CCCOc3ccccc3)CCC1CC2)C(O)(c1cccs1)c1cccs1 [Aclidinium (bromide)]	-0.582
CC(C)C[C@H]1C(=O)N2CCC[C@H]2[C@]2(O)O[C@](NC(=O)[C@@H]3C=C4c5cccc6[nH]c(Br)c(c56)C[C@H]4N(C)C3)(C(C)C)C(=O)N12 [Bromocriptine (mesylate)]	22.1
CC[C@@H](C(N)=O)N1CCCC1=O [Levetiracetam]	1.51
O=C(O)CCCc1ccc(N(CCCl)CCCl)cc1 [Chlorambucil]	12.6
N[C@@H](Cc1ccc(N(CCCl)CCCl)cc1)C(=O)O [Melphalan]	10.9
C[N+]1(C)CCCC(OC(=O)C(O)(c2ccccc2)c2ccccc2)C1 (configuration not stated) [Mepenzolate (bromide)]	0.196
CCOC(=O)c1cncn1[C@H](C)c1ccccc1 [Etomidate]	-7.08
COc1cc2c(cc1OC)C1CC(=O)C(CC(C)C)CN1CC2 (configuration not stated) [Tetrabenazine]	25.1
C#CCN(C)[C@H](C)Cc1ccccc1 [R-(-)-Deprenyl (hydrochloride)]	-5.66
Nc1ncnc2c1ncn2CCOCP(=O)(O)O [Adefovir]	-0.414

system: Danio rerio larvae (5 dpf); test: difference in startle response vs DMSO (percentage points); higher = stronger startle than DMSO; settings: 10 µM; exposure time 6 h
Summary of the method: as §1

SMILES	difference in startle response
CN(C)C(=O)Oc1ccc[n+](C)c1 [Pyridostigmine (bromide)]	-2.73
O=[N+]([O-])O[C@H]1CO[C@H]2[C@@H]1OC[C@H]2O[N+](=O)[O-] [Isosorbide Dinitrate]	10.4
CN1[C@@H]2CC[C@H]1C[C@@H](OC(=O)C(CO)c1ccccc1)C2 (some centres not stated) [Atropine]	-5.16
N[C@@H]1C[C@H]1c1ccccc1 [Tranylcypromine (hydrochloride)]	-7.1
C[C@H](N)[C@H](O)c1ccc(O)c(O)c1 [Levonordefrin]	-2.28
O=c1[nH]c2ccccc2n1C1CCN(CCCC(c2ccc(F)cc2)c2ccc(F)cc2)CC1 [Pimozide]	7.75
C=CCN1CC[C@]23c4c5ccc(O)c4O[C@H]2[C@@H](OCCOCCOCCOCCOCCOCCOCCOC)CC[C@@]3(O)[C@H]1C5 [Naloxegol (oxalate)]	1.93
C[C@]12CC[C@H](O)CC1=CC[C@@H]1[C@@H]2CC[C@]2(C)C(=O)CC[C@@H]12 [Dehydroepiandrosterone]	-2.18
Cc1cccc([C@H](C)c2c[nH]cn2)c1C [Dexmedetomidine (hydrochloride)]	6.43
O=P1(N(CCCl)CCCl)NCCCO1 (configuration not stated) [Cyclophosphamide (hydrate)]	-0.479
COc1cc([C@@H]2c3cc4c(cc3[C@H](O)[C@H]3COC(=O)[C@H]23)OCO4)cc(OC)c1OC [Podophyllotoxin]	-7.15
CC1=C[C@]23C(=O)[C@@H](C=C(CO)[C@@H](O)[C@]2(O)[C@H]1O)[C@H]1[C@@H](C[C@H]3C)C1(C)C [Ingenol]	2.54
O=P1(NCCCl)OCCCN1CCCl (configuration not stated) [Ifosfamide]	-6.24
Cn1c(CCCC(=O)O)nc2cc(N(CCCl)CCCl)ccc21 [Bendamustine (hydrochloride)]	-1.73
CC(C)C[C@H]1C(=O)N2CCC[C@H]2[C@]2(O)O[C@](NC(=O)[C@@H]3C[C@@H]4c5cccc6[nH]cc(c56)C[C@H]4N(C)C3)(C(C)C)C(=O)N12.CC(C)[C@@]1(NC(=O)[C@@H]2C[C@@H]3c4cccc5[nH]cc(c45)C[C@H]3N(C)C2)O[C@@]2(O)[C@@H]3CCCN3C(=O)[C@H](Cc3ccccc3)N2C1=O.CC(C)[C@H]1C(=O)N2CCC[C@H]2[C@]2(O)O[C@](NC(=O)[C@@H]3C[C@@H]4c5cccc6[nH]cc(c56)C[C@H]4N(C)C3)(C(C)C)C(=O)N12.CCC(C)[C@H]1C(=O)N2CCC[C@H]2[C@]2(O)O[C@](NC(=O)[C@@H]3C[C@@H]4c5cccc6[nH]cc(c56)C[C@H]4N(C)C3)(C(C)C)C(=O)N12 [Ergoloid (mesylates)]	4.7
CCN(C(C)=O)c1cccc(-c2ccnc3c(C#N)cnn23)c1 [Zaleplon]	-8.07
O=C(O[C@H]1C[N+]2(CCCOc3ccccc3)CCC1CC2)C(O)(c1cccs1)c1cccs1 [Aclidinium (bromide)]	-8.56
CC(C)C[C@H]1C(=O)N2CCC[C@H]2[C@]2(O)O[C@](NC(=O)[C@@H]3C=C4c5cccc6[nH]c(Br)c(c56)C[C@H]4N(C)C3)(C(C)C)C(=O)N12 [Bromocriptine (mesylate)]	-1.2
CC[C@@H](C(N)=O)N1CCCC1=O [Levetiracetam]	0.691
O=C(O)CCCc1ccc(N(CCCl)CCCl)cc1 [Chlorambucil]	1.74
N[C@@H](Cc1ccc(N(CCCl)CCCl)cc1)C(=O)O [Melphalan]	1.5
C[N+]1(C)CCCC(OC(=O)C(O)(c2ccccc2)c2ccccc2)C1 (configuration not stated) [Mepenzolate (bromide)]	-4.42
CCOC(=O)c1cncn1[C@H](C)c1ccccc1 [Etomidate]	15.9
COc1cc2c(cc1OC)C1CC(=O)C(CC(C)C)CN1CC2 (configuration not stated) [Tetrabenazine]	3.39
C#CCN(C)[C@H](C)Cc1ccccc1 [R-(-)-Deprenyl (hydrochloride)]	-0.482
Nc1ncnc2c1ncn2CCOCP(=O)(O)O [Adefovir]	3.47

— the supplement of paper PMC10515830
